Test results: PubChem BioAssay (NCATS)
Results filed as inconclusive are left out. Unless noted, calls come from the whole dose curve; as a rule, active = well fitted curve in either direction with a large enough effect (not every such curve was filed as active); inconclusive = small, poorly fitted or top-dose-only effect, or another doubt; inactive = flat fitted curve, though single readings scatter.

Columns and labels:
[1] = AP1 Signaling Pathway (AID 357); conditions: ME-180 AP-1-bla reporter, EGF-induced, beta-lactamase ratio, 5 h; at 17.2 µM (top of the series) unless noted; note: % is set by controls: 0 for no effect and ±100 for the full control effect
How it was run: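 In this screen, ME-180 cells in Opti-MEM with 0.5% dialyzed FBS received EC50 EGF and compound titrations for 5 h. AP-1 reporter beta-lactamase was detected via CCF4 ratio, giving AC50 for positive and negative modulators.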

[2] = NFAT Signaling Pathway (AID 444); conditions: Jurkat NFAT-bla M1, carbachol, beta-lactamase ratio, 5 h; at 17.2 µM (top of the series) unless noted;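 note: carbachol stimulus at about its EC50 of 1 µM final; % is set by controls: 0 for no effect and ±100 for the full control effect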
How it was run: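 Jurkat cells with NFAT-driven β-lactamase reporter and co-expressed M1 receptor, stimulated with carbachol (final 1 uM, ~EC50), compound titration, 5 h at 37 °C. CCF4 loaded 1 h at RT; 460/530 nm ratio gave %activity and AC50.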

[3] = Stat Signaling Pathway (AID 446); conditions: ME-180 SIE beta-lactamase reporter, IL-6 stimulated, 5 h; at 17.2 µM (top of the series) unless noted;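 note: ME-180 cervical cancer cells given 40 pM IL-6 alongside compound; SIE-controlled beta-lactamase reporter measured as 460/530 nm FRET emission ratio; % is set by controls: 0 for no effect and ±100 for the full control effect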
How it was run: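 ME-180 cells carrying a SIE-driven beta-lactamase reporter are stimulated with 40 pM IL-6 for 5 h at 37C in the presence of compound. The 460/530 nm FRET substrate ratio is read after 2.5 h at RT. Data are normalised to 300 pM IL-6 and to 125 nM JAK inhibitor controls.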

[4] = target: Glucocorticoid receptor (Homo sapiens) (UniProt P04150); test: GR-GFP Redistribution (AID 450;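 active = compounds whose dose series gives a full or clear partial fitted curve of increased nuclear translocation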; note: potency is the fitted concentration of half-maximal effect)
Glucocorticoid receptor (Homo sapiens), sequence (P04150 whole entry, looked up): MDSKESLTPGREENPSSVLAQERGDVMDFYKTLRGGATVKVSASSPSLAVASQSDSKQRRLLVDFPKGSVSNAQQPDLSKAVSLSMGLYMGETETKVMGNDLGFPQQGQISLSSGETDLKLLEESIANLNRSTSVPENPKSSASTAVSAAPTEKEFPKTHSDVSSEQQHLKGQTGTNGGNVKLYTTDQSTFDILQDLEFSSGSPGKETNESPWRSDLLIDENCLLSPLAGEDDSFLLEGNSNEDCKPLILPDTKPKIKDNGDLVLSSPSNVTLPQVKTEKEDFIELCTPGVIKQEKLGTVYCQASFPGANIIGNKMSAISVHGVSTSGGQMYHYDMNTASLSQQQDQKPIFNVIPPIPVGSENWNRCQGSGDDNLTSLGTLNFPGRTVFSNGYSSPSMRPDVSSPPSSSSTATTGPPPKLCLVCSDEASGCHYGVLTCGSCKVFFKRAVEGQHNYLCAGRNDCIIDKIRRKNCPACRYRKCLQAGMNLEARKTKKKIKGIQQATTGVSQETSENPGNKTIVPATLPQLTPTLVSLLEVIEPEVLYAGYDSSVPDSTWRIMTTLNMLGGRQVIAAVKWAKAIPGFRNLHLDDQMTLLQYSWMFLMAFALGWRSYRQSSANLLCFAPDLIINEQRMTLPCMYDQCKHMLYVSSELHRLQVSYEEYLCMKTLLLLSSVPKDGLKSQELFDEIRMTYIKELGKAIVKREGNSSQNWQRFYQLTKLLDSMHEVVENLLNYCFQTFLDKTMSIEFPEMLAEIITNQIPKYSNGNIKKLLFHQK

COc1cccc(OC)c1-c1nn2c(-c3ccco3)nnc2s1
inactive: activity change, negative = inhibition [1] -10.9% | activity change, negative = inhibition [2] -8.25% | activity, negative = inhibition [3] -4.43% | Potency [4] > 20.6 µM

C=C(c1ccc(OCCO)cc1)c1ccc(OCCO)cc1
inactive: activity change, negative = inhibition [1] -5.64% | activity change, negative = inhibition [2] -1.3% | activity, negative = inhibition [3] -3.23% | Potency [4] > 20.6 µM

CCc1cc2c(=O)c(-c3cscn3)coc2cc1O
inactive: activity change, negative = inhibition [1] -3.15% | activity change, negative = inhibition [2] -8.09% | activity, negative = inhibition [3] -14.6% | Potency [4] > 20.6 µM

Clc1ccccc1-c1nn2c(-c3ccccn3)nnc2s1
inactive: activity change, negative = inhibition [1] -2.63% | activity change, negative = inhibition [2] -11.1% | activity, negative = inhibition [3] 12.8% | Potency [4] > 20.6 µM

N#C/C(C(=O)NCc1ccco1)=C1/SC(Cc2ccc(F)cc2)C(=O)N1c1ccccc1 (stereo not given)
inactive: activity change, negative = inhibition [1] 1.52% | activity change, negative = inhibition [2] -9.67% | activity, negative = inhibition [3] -22.9% | Potency [4] > 20.6 µM

CC12CCC(C(=O)NCCCN3CCOCC3)(OC1=O)C2(C)C (stereo not given)
inactive: activity change, negative = inhibition [1] 12% | activity change, negative = inhibition [2] 10.5% | activity, negative = inhibition [3] 3.88% | Potency [4] > 20.6 µM

c1ccc(-c2nnc(OCCN3CCOCC3)c3ccccc23)cc1
inactive: activity change, negative = inhibition [1] -8.82% | activity change, negative = inhibition [2] 5.5% | activity, negative = inhibition [3] 5.26% | Potency [4] > 20.6 µM

O=C1CC(c2ccco2)CC(O)=C1C=Nc1cc(Cl)ccc1O (stereo not given)
inactive: activity change, negative = inhibition [1] -23.8% | activity change, negative = inhibition [2] -1.32% | activity, negative = inhibition [3] -10.9% | Potency [4] > 20.6 µM

Cc1cc(=O)n2[nH]c(N3C(=O)CCC3=O)nc2n1
inactive: activity change, negative = inhibition [1] 5.03% | activity change, negative = inhibition [2] -4.69% | activity, negative = inhibition [3] 11.6% | Potency [4] > 20.6 µM

CCN(CC)CCN1C(=O)C(O)=C(C(=O)c2cccs2)C1c1ccccn1 (stereo not given)
inactive: activity change, negative = inhibition [1] -0.981% | activity change, negative = inhibition [2] 9.2% | activity, negative = inhibition [3] -0.0775% | Potency [4] > 20.6 µM

Cc1cccc(C)c1OCC(O)CNS(=O)(=O)c1ccccc1C(=O)N1CCOCC1 (stereo not given)
inactive: activity change, negative = inhibition [1] -8.76% | activity change, negative = inhibition [2] 9% | activity, negative = inhibition [3] 3.91% | Potency [4] > 20.6 µM

CCOc1ccc(-c2nc(C#N)c(NCC(C)C)o2)cc1
inactive: activity change, negative = inhibition [1] -22.8% | activity change, negative = inhibition [2] -3.57% | activity, negative = inhibition [3] -7.96% | Potency [4] > 20.6 µM

COc1cccc(COc2nc3c(c(=O)n(C)c(=O)n3C)n2C)c1
inactive: activity change, negative = inhibition [1] -9.75% | activity change, negative = inhibition [2] 12.8% | activity, negative = inhibition [3] -3.58% | Potency [4] > 20.6 µM

Cc1nn(CC(=O)N2CCOCC2)c(=O)c2ccccc12
inactive: activity change, negative = inhibition [1] 10.7% | activity change, negative = inhibition [2] 8.23% | activity, negative = inhibition [3] 1.28% | Potency [4] > 20.6 µM

CN/C(=C/[N+](=O)[O-])NCCSCc1ccc(CN(C)C)o1
inactive: activity change, negative = inhibition [1] -15.4% | activity change, negative = inhibition [2] -27.6% | activity, negative = inhibition [3] -3.38% | Potency [4] > 20.6 µM

CCCCn1c(=O)n(C)c(=O)c2c3c(sc21)COC(C)(C)C3
inactive: activity change, negative = inhibition [1] -4.87% | activity change, negative = inhibition [2] 5.64% | activity, negative = inhibition [3] -7.31% | Potency [4] > 20.6 µM

Cc1cc(C)cc(CC2CC(=O)N(c3cc(C)on3)C2=O)c1 (stereo not given)
inactive: activity change, negative = inhibition [1] -8.62% | activity change, negative = inhibition [2] -3.65% | activity, negative = inhibition [3] -12.9% | Potency [4] > 20.6 µM

COc1ccc(C2CC(=O)c3sc(N)nc3C2)cc1 (stereo not given)
inactive: activity change, negative = inhibition [1] -9.21% | activity change, negative = inhibition [2] 5.45% | activity, negative = inhibition [3] 3.6% | Potency [4] > 20.6 µM

Cc1ccc(C2/C(=C(\O)c3ccc4c(c3)OCCO4)C(=O)C(=O)N2CCCN(C)C)o1 (stereo not given)
inactive: activity change, negative = inhibition [1] 1.54% | activity change, negative = inhibition [2] -21.4% | activity, negative = inhibition [3] -1.3% | Potency [4] > 20.6 µM

COC(=O)c1ccc(C2/C(=C(/O)c3ccc(OC)cc3)C(=O)C(=O)N2c2cc(C)on2)cc1 (stereo not given)
inactive: activity change, negative = inhibition [1] -14% | activity change, negative = inhibition [2] -13.5% | activity, negative = inhibition [3] -20.1% | Potency [4] > 20.6 µM

CCOC(=O)c1cc2cc(OC)ccc2[nH]1
inactive: activity change, negative = inhibition [1] -4.55% | activity change, negative = inhibition [2] -5% | activity, negative = inhibition [3] -4.94% | Potency [4] > 20.6 µM

Cn1c(OCc2cccnc2)nc2c1c(=O)n(Cc1ccccc1)c(=O)n2C
inactive: activity change, negative = inhibition [1] -12.1% | activity change, negative = inhibition [2] -1.28% | activity, negative = inhibition [3] 4.58% | Potency [4] > 20.6 µM

CCOc1ccc(Cc2nc(N)nc(N)n2)cc1
inactive: activity change, negative = inhibition [1] -3.76% | activity change, negative = inhibition [2] 6.51% | activity, negative = inhibition [3] 8.67% | Potency [4] > 20.6 µM

Cc1nc(-c2coc3cc(OCC(=O)O)ccc3c2=O)cs1
inactive: activity change, negative = inhibition [1] 7.54% | activity change, negative = inhibition [2] -2.11% | activity, negative = inhibition [3] 3.59% | Potency [4] > 20.6 µM

COc1ccccc1C(=O)N1CCCC1(C#N)c1ccccc1 (stereo not given)
inactive: activity change, negative = inhibition [1] -10.1% | activity change, negative = inhibition [2] -0.126% | activity, negative = inhibition [3] -2.09% | Potency [4] > 20.6 µM
